The whole screen tested about 5,500 compounds, of which about 2,000 (36%) were called active. Not shown: some 18% with an inconclusive outcome. Rule as the data show it: active = normalized growth mostly below about 0.91 (no sharp cut-off); inconclusive = no clear call, values can overlap the other calls; inactive = mostly above about 0.92. The list shows a part of the results.
Assay: chemical genetic growth profiling, strain panel (AID 1159580);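 also: tested at 20 µM; growth read once vehicle control cultures reached saturation at 30 °C; 1 = growth at the plate median or of vehicle wells; lower values mean less growth of the strain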
Settings: S. cerevisiae deletion strains, growth OD
[1] = locus YGR078C, strain PAC10, hits give low values
[2] = locus YPL055C, strain LGE1, hits give low values

Measured: normalized growth

Nc1ccc2c3c(cccc13)C(=O)NC2=O
inactive: locus YAL040C, strain CLN3, hits give low values 0.997 | locus YCL061C, strain MRC1 (second series), hits give low values 1 | locus YER002W, strain NOP16, hits give low values 0.998 | [1] 0.981 | locus YMR307W, strain GAS1, hits give low values 0.995 | locus YNL128W, strain TEP1, hits give low values 0.988 | locus YNL175C, strain NOP13, hits give low values 0.999 | locus YNL197C, strain WHI3, hits give low values 1.01 | locus YNL224C, strain SQS1, hits give low values 0.985 | locus YOR083W, strain WHI5 (second series), hits give low values 0.965 | [2] 1.01

Nc1cccc2c1C(=O)c1ccccc1-2
inactive: locus YDR150W, strain NUM1, hits give low values 0.95 | locus YNL322C, strain KRE1, hits give low values 1.03
active: locus YAL013W, strain DEP1, hits give low values 0.676 | locus YBR229C, strain ROT2, hits give low values 0.313 | locus YCL061C, strain MRC1, hits give low values 0.438 | locus YDL101C, strain DUN1, hits give low values 0.368 | locus YEL061C, strain CIN8, hits give low values 0.516 | [1] 0.617 | locus YHR030C, strain SLT2, hits give low values 0.134 | locus YHR087W, strain rtc3, hits give low values 0.0566 | locus YJR043C, strain POL32, hits give low values 0.756 | locus YJR075W, strain HOC1, hits give low values 0.0797 | locus YKL190W, strain CNB1, hits give low values 0.046 | locus YLR039C, strain RIC1, hits give low values 0.06 | locus YLR058C, strain SHM2 (second series), hits give low values 0.0581 | locus YLR085C, strain ARP6, hits give low values 0.0974 | locus YLR262C, strain YPT6, hits give low values 0.138 | locus YML094W, strain GIM5, hits give low values 0.553 | locus YMR219W, strain ESC1, hits give low values 0.664 | locus YMR263W, strain SAP30, hits give low values 0.837 | locus YNL153C, strain GIM3, hits give low values 0.125 | locus YNL298W, strain CLA4 (second series), hits give low values 0.267 | locus YNR030W, strain Alg12, hits give low values 0.729 | locus YOL006C, strain TOP1, hits give low values 0.0699 | [2] 0.6 | locus YPL241C, strain CIN2, hits give low values 0.675 | locus YPR135W, strain CTF4, hits give low values 0.167

Reference: PubChem BioAssay AID1159580 (chemical genetic matrix, 2015)
